# Reference: PubChem BioAssay (NCI)
# This is part of a sample that, as a whole, favours compounds with a hit. Of some 83,000 tested, about 20% had one in any assay.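 Growth was measured after 48 h exposure to one concentration of compound in 96-well plates. Values under 10 count as active.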 Values without a mark were called inactive. Activity calls are given as the source filed them.
# Key:
# Experiment in all cases: NCI-60 one-dose screen, 48 h (100 = growth as untreated, 0 = no growth, -100 = all killed)
# HT29 colon = details: 10 µM unless noted
# SNB-75 CNS = details: 10 µM unless noted
# SNB-19 CNS = details: 10 µM unless noted
# U251 CNS = details: 10 µM unless noted
# PC-3 prostate = details: 10 µM unless noted
# SK-MEL-5 melanoma = details: 10 µM unless noted
# UACC-62 melanoma = details: 10 µM unless noted
# LOX IMVI melanoma = details: 10 µM unless noted
# SK-MEL-28 melanoma = details: 10 µM
# SK-MEL-2 melanoma = details: 10 µM unless noted
# EKVX NSCLC = details: 10 µM unless noted
# SN12C renal = details: 10 µM unless noted
# UO-31 renal = details: 10 µM unless noted
# TK-10 renal = details: 10 µM unless noted
# ACHN renal = details: 10 µM unless noted
# CAKI-1 renal = details: 10 µM unless noted
# A498 renal = details: 10 µM unless noted
# MOLT-4 leukemia = details: 10 µM unless noted
# SR leukemia = details: 10 µM unless noted
# CCRF-CEM leukemia = details: 10 µM unless noted
SMILES,growth (HT29 colon),growth (SNB-75 CNS),growth (SNB-19 CNS),growth (U251 CNS),growth (PC-3 prostate),growth (SK-MEL-5 melanoma),growth (UACC-62 melanoma),growth (LOX IMVI melanoma),growth (SK-MEL-28 melanoma),growth (SK-MEL-2 melanoma),growth (EKVX NSCLC),growth (SN12C renal),growth (UO-31 renal),growth (TK-10 renal),growth (ACHN renal),growth (CAKI-1 renal),growth (A498 renal),growth (MOLT-4 leukemia),growth (SR leukemia),growth (CCRF-CEM leukemia)
COc1ccc(OC)c(NC(=O)/C(C#N)=C/c2ccco2)c1,91.8%,82.2%,93.8%,94.2%,89.7%,102%,86.5%,98.2%,104%,87.1%,94%,101%,67.8%,114%,93.6%,90.4%,101%,78.7%,74.3%,
COc1ccc(C2=Nn3c(NN)nnc3SC2)cc1,83.8%,92.4%,104%,99.7%,87.6%,91.5%,104%,99.9%,110%,94.4%,118%,101%,84.5%,97.5%,103%,89.7%,84.6%,83%,75.8%,95.1%
COc1ccccc1C1=C(Br)C(=O)c2nc(C)ccc2C1=O,101%,94.4%,101%,102%,101%,100%,88.9%,97.1%,104%,97.2%,99.5%,92.4%,77.2%,101%,19.9%,98.4%,,117%,105%,92%
CCCCN1CCN(c2ccc3nc(-c4ccc5nc(-c6ccc(OCC)cc6)[nH]c5c4)[nH]c3c2)CC1,21.4%,60%,85.3%,60.5%,56.7%,49.3%,59.9%,-81% (active),61.6%,86.6%,92.9%,76.9%,100%,86.8%,63.9%,51.2%,,56.9%,-1.98% (active),20.5%
CCN1C(=O)N(CC)C2Nn3c(s/c(=C4\C(=O)N(C(C)C)c5ccccc54)c3=O)=NC21 (stereo unspecified),11.6%,60.2%,46.4%,28.1%,26.3%,41.4%,36.4%,40.6%,55.1%,72.9%,29.9%,47.7%,55.8%,86.6%,43.1%,45.9%,37.4%,19.6%,21.2%,19.3%
COc1cc2nc(-c3cnc(N(C)C)nc3)nc(NC3CCN(Cc4ccccc4)CC3)c2cc1OC,-84.4% (active),-96.7% (active),-79.2% (active),-87.4% (active),-83.2% (active),10.6%,-94.5% (active),-91.9% (active),-78.7% (active),89.5%,-71.2% (active),-87.2% (active),-81.2% (active),-98.6% (active),-100% (active),-90.9% (active),43.2%,-16.5% (active),4.28% (active),-31.3% (active)
COC(=O)c1c2c(c(C)[n+]([O-])c1C)C(=O)C=C(NCc1ccccc1)C2=O,5.35% (active),-71.5% (active),-11.4% (active),-9.66% (active),4.06% (active),-98.5% (active),-72.3% (active),-28.2% (active),14.1%,-29.6% (active),-54.9% (active),-89.1% (active),-13.6% (active),18.1%,-29.5% (active),3.56% (active),,-36.2% (active),4.44% (active),6.23% (active)
Nc1n[nH]c2ccc([C@@H]3Nc4ccc5[nH]ncc5c4[C@H]4[C@H]5CCC(C5)[C@H]43)cc12,2.25% (active),11.4%,33.4%,20.1%,25.6%,16.9%,40.5%,14.7%,57.7%,29.5%,40.2%,24.6%,46.3%,60.8%,,16.4%,-20.5% (active),18%,,17%
COC(=O)c1c2c(c(C)[n+]([O-])c1C)C(=O)C(NCc1ccc(F)c(F)c1)=CC2=O,11.6%,83.6%,8.33% (active),2.99% (active),15.6%,-97% (active),-15.7% (active),5.3% (active),50.2%,43.1%,13%,1.1% (active),58.8%,85.5%,22.1%,43%,,8.41% (active),20.4%,21.5%
Cc1cccc2c(=O)c3c(sc12)c(N1CCNCC1)nc1ccccc13,6.4% (active),50%,82.6%,59.9%,69.9%,80.2%,89.9%,10.3%,80.1%,98.2%,68.9%,69.8%,36.7%,86.3%,46%,54.8%,,33.8%,-17% (active),62.4%
Cc1cccc2c(=O)c3c(sc12)c(NCCCNCCO)nc1ccccc13,-24.1% (active),23.8%,64.7%,28.7%,43.6%,59%,60.2%,-88.2% (active),32.9%,91.2%,53.5%,44.6%,34.8%,49.5%,9.89% (active),24.8%,,-34% (active),-27.3% (active),15%
COc1ccc(-c2nsc3c2NC(=O)CC3c2cccc(OC)c2)cc1 (stereo unspecified),8.58% (active),-17.5% (active),70.3%,37.8%,23.8%,31.6%,41.5%,50.3%,45.3%,34.1%,,66.9%,46.3%,61.9%,55.1%,32.9%,27.4%,32.2%,24.3%,14.2%
O=c1cc(NC2CCN(CCCc3ccccc3)CC2)c2cc(Cl)ccc2o1,-12.9% (active),-5.24% (active),25.6%,-24.7% (active),0% (active),-54.6% (active),9.81% (active),-1.07% (active),8.62% (active),-44% (active),,6.09% (active),-10.4% (active),-13.9% (active),10.3%,-10.6% (active),-19% (active),1.27% (active),-11.4% (active),3.59% (active)
COc1cc(C(C)n2cc(-c3ccccc3)nn2)ccc1OC1CCCCC1 (stereo unspecified),82.3%,68.1%,68.7%,81%,69.6%,29.9%,55.7%,63.1%,95.1%,92.8%,,67.7%,56.9%,75.3%,51.1%,48.7%,49.3%,50.1%,,55.3%
COc1ccc(Cn2c(Br)c3c(c2Br)-c2nc(NC(=O)c4ccc(OC)cc4)sc2CC3)cc1,84.8%,48.2%,80.1%,67.8%,71.5%,62.1%,63.5%,80.3%,81.8%,83.8%,,85.1%,44.9%,89.4%,51.8%,76.2%,65.9%,94.7%,67.4%,85.3%
